From publication PMC3404119, “Topology and Dynamics of the Zebrafish Segmentation Clock Core Circuit” come the findings set out here.

The first experiment has as its target T1, Her1-GFP homodimer (zebrafish (Danio rerio), UniProt Q90463 1-328).
T1 sequence: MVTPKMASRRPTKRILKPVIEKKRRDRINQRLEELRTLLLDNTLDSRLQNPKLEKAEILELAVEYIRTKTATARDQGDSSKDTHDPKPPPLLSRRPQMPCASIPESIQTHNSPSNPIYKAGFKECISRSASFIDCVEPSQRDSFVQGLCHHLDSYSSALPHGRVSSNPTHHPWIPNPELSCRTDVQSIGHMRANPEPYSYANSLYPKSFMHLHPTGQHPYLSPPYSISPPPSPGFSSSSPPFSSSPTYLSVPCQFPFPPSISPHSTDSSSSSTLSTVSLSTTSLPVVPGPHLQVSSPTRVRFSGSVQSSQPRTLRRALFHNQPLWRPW
Description: MITOMI; PPARgamma-mCherry co-present (non-interacting control); TnT SP6 wheat germ expression extract on MITOMI chip, 3 h at room temperature; salt and pH not stated; PBS used for washing; high values mean tight binding. Conditions: protein: ivt; tags: C-terminal GFP; chain copies: 2; label: Cy5; dsDNA, one strand shown.
Turning to CTCCTCGTGTTG, the binding signal is 0.0177 ± 0.000557 relative affinity (strongest site = 1).
As for AGCCTCGTGTAA, the binding signal is 0.0363 ± 0.00627 relative affinity (strongest site = 1).
As for TTCCACGGGTCT, the binding signal was 0.0411 ± 0.00212 relative affinity (strongest site = 1).
On the same count and under the same terms, the value for GTACACGTGGCG was 0.237 ± 0.00793 relative affinity (strongest site = 1); that for GCGCTCGTGCGC was 0.0291 ± 0.00508 relative affinity (strongest site = 1).
AGCCACGTGGCT: the binding signal was 0.57 ± 0.0193 relative affinity (strongest site = 1).
Consider TTGCACGTGTAC, for which the binding signal is 0.0556 ± 0.0021 relative affinity (strongest site = 1).
Turning to AGACACGCGCTA, the binding signal is 0.118 ± 0.00385 relative affinity (strongest site = 1).
The same measure, in the same setting: the value for CAGCGCGTGCCT was 0.227 ± 0.0107 relative affinity (strongest site = 1); that for GGGCGCGTGCCG was 0.576 ± 0.0101 relative affinity (strongest site = 1); that for TTCCACGAGAAA was 0.0129 ± 0.000672 relative affinity (strongest site = 1).
Still for that read-out and setting: under CGACACGCGGTG stands 0.0408 ± 0.00225 relative affinity (strongest site = 1).
As to GTTCGCGTGTGC, the binding signal is 0.0452 ± 0.00123 relative affinity (strongest site = 1).
The same measure, in the same setting: under GCCCACGGGCCC stands 0.144 ± 0.0313 relative affinity (strongest site = 1); under ATCCACGTGTCC, 0.303 ± 0.0145 relative affinity (strongest site = 1).
As for CTCCACGTGCCC, the binding signal was 0.269 ± 0.00665 relative affinity (strongest site = 1).
On to ATACACAGTGCGC, for which the binding signal was 0.0128 ± 0.000425 relative affinity (strongest site = 1).
On to TGCCGCGTGCAC, for which the binding signal was 0.033 ± 0.00214 relative affinity (strongest site = 1).
For AGGCGCGTGGTG, the binding signal is 0.077 ± 0.00506 relative affinity (strongest site = 1).
On to CAACACGGGGTG, for which the binding signal is 0.026 ± 0.00978 relative affinity (strongest site = 1).
As for TGACGCGTGTGA, the binding signal was 0.118 ± 0.00595 relative affinity (strongest site = 1).

Another experiment deals with T2, Her7 (coupled to chip, Fig 2D);Hes6-mCherry (zebrafish (Danio rerio);zebrafish …, UniProt Q9I9K1;Q6P0J1 1-206;1-226, |).
T2 sequence 1: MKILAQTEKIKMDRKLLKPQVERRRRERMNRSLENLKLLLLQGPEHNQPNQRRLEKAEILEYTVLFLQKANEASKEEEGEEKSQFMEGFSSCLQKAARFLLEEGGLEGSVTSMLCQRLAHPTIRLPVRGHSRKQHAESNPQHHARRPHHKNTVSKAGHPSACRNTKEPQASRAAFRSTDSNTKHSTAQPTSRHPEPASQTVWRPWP
T2 sequence 2: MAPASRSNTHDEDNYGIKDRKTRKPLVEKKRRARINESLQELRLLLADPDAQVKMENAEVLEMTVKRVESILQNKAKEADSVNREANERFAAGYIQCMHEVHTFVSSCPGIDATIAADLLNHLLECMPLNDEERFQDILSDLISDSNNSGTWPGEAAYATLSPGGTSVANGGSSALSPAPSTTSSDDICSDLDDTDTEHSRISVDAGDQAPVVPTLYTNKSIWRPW
Description: MITOMI; Her7:Hes6 heterodimer, Her7 coupled to chip and Hes6-mCherry in solution; TnT SP6 wheat germ expression extract on MITOMI chip, 3 h at room temperature; salt and pH not stated; PBS used for washing; high values mean tight binding. Conditions: protein: ivt;ivt; copies: 1;1; label: Cy5; dsDNA, one strand shown.
As for CTCCTCGTGTTG, the binding signal is 0.0605 ± 0.00276 relative affinity (strongest site = 1).
On the same count and under the same terms, under AGCCTCGTGTAA stands 0.0516 ± 0.00244 relative affinity (strongest site = 1); under TTCCACGGGTCT, 0.0587 ± 0.00207 relative affinity (strongest site = 1); under GTACACGTGGCG, 0.275 ± 0.00281 relative affinity (strongest site = 1).
As for GCGCTCGTGCGC, the binding signal was 0.0861 ± 0.00202 relative affinity (strongest site = 1).
Same read-out and setting: under AGCCACGTGGCT stands 0.347 ± 0.00813 relative affinity (strongest site = 1); under TTGCACGTGTAC, 0.178 ± 0.00237 relative affinity (strongest site = 1); under AGACACGCGCTA, 0.2749 ± 0.00267 relative affinity (strongest site = 1).
CAGCGCGTGCCT: the binding signal was 0.4636 ± 0.00426 relative affinity (strongest site = 1).
GGGCGCGTGCCG: the binding signal is 0.748 ± 0.021 relative affinity (strongest site = 1).
Regarding TTCCACGAGAAA, the binding signal is 0.0286 ± 0.00127 relative affinity (strongest site = 1).
Turning to CGACACGCGGTG, the binding signal was 0.0849 ± 0.00174 relative affinity (strongest site = 1).
With GTTCGCGTGTGC, the binding signal is 0.1 ± 0.00206 relative affinity (strongest site = 1).
Still for that read-out and setting: under GCCCACGGGCCC stands 0.0279 ± 0.00171 relative affinity (strongest site = 1); under ATCCACGTGTCC, 0.256 ± 0.00386 relative affinity (strongest site = 1); under CTCCACGTGCCC, 0.297 ± 0.00926 relative affinity (strongest site = 1).
The same measure, in the same setting: under ATACACAGTGCGC stands 0.0208 ± 0.0021 relative affinity (strongest site = 1); under TCACACCTGTGCAG, 0.02 ± 0.00133 relative affinity (strongest site = 1).
On to TGCCGCGTGCAC, for which the binding signal was 0.163 ± 0.00188 relative affinity (strongest site = 1).
Turning to AGGCGCGTGGTG, the binding signal was 0.157 ± 0.00403 relative affinity (strongest site = 1).
Regarding CAACACGGGGTG, the binding signal was 0.0311 ± 0.0032 relative affinity (strongest site = 1).
Still for that read-out and setting: under TGACGCGTGTGA stands 0.387 ± 0.0053 relative affinity (strongest site = 1).
